{"source": "PubChem BioAssay", "note": "Active and inactive are the calls of the source. The rule behind the calls is not given here.", "data": [{"target": "Pantothenate synthetase (Mycobacterium tuberculosis (strain ATCC 25618 / H37Rv)) (UniProt P9WIL5)", "sequence (P9WIL5 whole entry, looked up)": "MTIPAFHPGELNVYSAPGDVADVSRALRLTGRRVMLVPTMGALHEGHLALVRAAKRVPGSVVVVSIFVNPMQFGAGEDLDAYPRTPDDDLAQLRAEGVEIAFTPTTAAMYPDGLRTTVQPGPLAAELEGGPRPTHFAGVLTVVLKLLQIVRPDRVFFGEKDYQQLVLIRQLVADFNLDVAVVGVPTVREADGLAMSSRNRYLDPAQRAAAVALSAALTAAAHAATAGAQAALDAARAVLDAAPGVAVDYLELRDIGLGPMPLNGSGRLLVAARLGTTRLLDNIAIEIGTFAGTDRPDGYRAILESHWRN", "test": "Coupled enzyme confirmation of inhibitors against recombinant Mtb PanC (AID 375);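 note: 0% = full reaction with vehicle and 100% = no enzyme background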", "settings": "coupled enzyme assay; at 10 µM, stronger effect = higher value", "values": [{"smiles": "O=C(c1csc2ccccc12)n1cccn1", "inhibition": "0% (inactive)"}, {"smiles": "CCCn1c(SCC(=O)NCCc2ccccc2)nnc1-c1ccccn1", "inhibition": "6% (inactive)"}, {"smiles": "O=C(O)c1cccn2c(=O)c3ccccc3nc12", "inhibition": "0% (inactive)"}, {"smiles": "Cc1ccc(-c2[nH]nc3c2C(c2ccc(OC(=O)N4CCOCC4)cc2)C(C#N)=C(N)O3)cc1", "note": "(stereo not given)", "inhibition": "2% (inactive)"}, {"smiles": "CC(=O)N1c2c(cc(Br)cc2S(=O)(=O)NCC2COc3ccccc3O2)CC1C", "note": "(stereo not given)", "inhibition": "2% (inactive)"}, {"smiles": "COC(=O)c1cc(-c2c(C)oc3cc(O)ccc3c2=O)c(C)o1", "inhibition": "3% (inactive)"}, {"smiles": "Fc1cccc(Cl)c1Cn1nnc2c(NCc3ccccn3)ncnc21", "inhibition": "0% (inactive)"}, {"smiles": "COc1ccccc1OCCNC(=O)c1cccs1", "inhibition": "0% (inactive)"}, {"smiles": "COc1cccc(C(=O)CSc2nnc(COc3cccc4cccnc34)o2)c1", "inhibition": "0% (inactive)"}, {"smiles": "Cn1c(=O)c2c(nc(SCCCC#N)n2Cc2ccccc2F)n(C)c1=O", "inhibition": "0% (inactive)"}, {"smiles": "COCCNC(=O)Cn1nc(C(F)(F)F)c(Br)c1C", "inhibition": "0% (inactive)"}, {"smiles": "COc1ccc(C(c2sc3nc(C)nn3c2O)N2CCCCC2)cc1", "note": "(stereo not given)", "inhibition": "0% (inactive)"}, {"smiles": "CCC(=O)Oc1ccc2c(C)cc(=O)oc2c1C", "inhibition": "2% (inactive)"}, {"smiles": "CC(C)OC(=O)CSc1nnc(-c2cccnc2)n1Cc1ccccc1", "inhibition": "3% (inactive)"}, {"smiles": "O=C(Nc1c(-c2ccccc2)nc2ccccn12)c1ccco1", "inhibition": "0% (inactive)"}, {"smiles": "Cc1cnc(C(=O)Nc2ccc(N3CCOCC3)cc2)cn1", "inhibition": "4% (inactive)"}, {"smiles": "CCSc1nnc(-c2ccc(OC)cc2)o1", "inhibition": "0% (inactive)"}, {"smiles": "COC(=O)c1ccc(C2C(C#N)=C(N)Oc3cc(C)n(C)c(=O)c32)cc1", "note": "(stereo not given)", "inhibition": "0% (inactive)"}, {"smiles": "O=C(Nc1ccc(Br)c2cccnc12)c1ccc(Cn2cc(Cl)cn2)o1", "inhibition": "1% (inactive)"}, {"smiles": "CCOC(=O)N1CCN(Cc2cc(=O)oc3ccc4ccccc4c23)CC1", "inhibition": "6% (inactive)"}, {"smiles": "CCn1ncc(C2=NOC(C(=O)Nc3ccc4c(c3)OCO4)C2)c1C", "note": "(stereo not given)", "inhibition": "0% (inactive)"}, {"smiles": "O=S(=O)(NCc1ccccc1)c1ccc2c(c1)OCCO2", "inhibition": "0% (inactive)"}, {"smiles": "Cc1ccc(NC(=O)CSc2nnc(CNC(=O)c3c(F)cccc3Cl)o2)cc1", "inhibition": "3% (inactive)"}, {"smiles": "CCOC(=O)N1CCN(C(c2ccc(Cl)cc2)c2sc3nc(C)nn3c2O)CC1", "note": "(stereo not given)", "inhibition": "0% (inactive)"}, {"smiles": "CCC(=O)n1nc(-c2ccco2)nc1N", "inhibition": "0% (inactive)"}, {"smiles": "CC12CCC(C(=O)O)(c3nc(C#N)c(C#N)nc31)C2(C)C", "note": "(stereo not given)", "inhibition": "13% (inactive)"}, {"smiles": "Cc1ccc(-n2nnnc2SCC(=O)N2CCN(C(=O)c3ccco3)CC2)c(C)c1", "inhibition": "0% (inactive)"}, {"smiles": "Cc1ccc2c(c1)-c1cc(C)nn1C(c1ccc3c(c1)OCO3)N2", "note": "(stereo not given)", "inhibition": "0% (inactive)"}, {"smiles": "CS(=O)(=O)N(CC(=O)NCc1ccccn1)c1ccc2c(c1)OCCO2", "inhibition": "0% (inactive)"}, {"smiles": "COc1ccc(C(=O)Oc2c(CN3CCOCC3)cc(Cl)c3cccnc23)cc1OC", "inhibition": "0% (inactive)"}, {"smiles": "CC1CCc2nn(CC(=O)NCc3ccc(F)cc3)cc2C1", "note": "(stereo not given)", "inhibition": "7% (inactive)"}, {"smiles": "O=C1NC(=O)C(c2ccccc2)(c2ccccc2)N1", "inhibition": "0% (inactive)"}, {"smiles": "COC(=O)CN1C(=O)C2(C(C#N)=C(N)Oc3c2c(C)nn3-c2ccccc2)c2ccccc21", "note": "(stereo not given)", "inhibition": "3% (inactive)"}, {"smiles": "Cc1cccc2cc(C#N)c(NCCNC(=O)NC3CCCCC3)nc12", "inhibition": "1% (inactive)"}, {"smiles": "Cc1ccc(S(=O)(=O)C2(C(=O)NC3CCCC3)CC2)cc1", "inhibition": "9% (inactive)"}, {"smiles": "COc1cccc(C(c2nnnn2CCc2ccccc2)N2CCN(c3ccccc3)CC2)c1OC", "note": "(stereo not given)", "inhibition": "0% (inactive)"}, {"smiles": "COc1ccc(NC(=O)c2ccco2)cc1NC(=O)c1cccs1", "inhibition": "0% (inactive)"}, {"smiles": "CCC(=O)O[C@]1(C(=O)CCl)[C@@H](C)C[C@H]2[C@@H]3CCC4=CC(=O)C=C[C@]4(C)[C@@]3(F)[C@@H](O)C[C@@]21C", "inhibition": "0% (inactive)"}, {"smiles": "CN(C)CC(=O)N1c2ccccc2CCc2ccc(NC(=O)c3ccc(N)cc3)cc21", "inhibition": "0% (inactive)"}, {"smiles": "O=S(=O)(NCCc1ccccc1F)c1cccc(S(=O)(=O)N2CCOCC2)c1", "inhibition": "0% (inactive)"}]}]}
